Experimental data reported in PubChem BioAssay AID624418 (National Center for Advancing Translational Sciences (NCATS), 2012).
In all, about 410,000 compounds went through this assay and about 530 (0.13%) were called active. About 5% were inconclusive and are not listed. For the sample, actives were picked, then their nearest neighbours and some compounds at random. Values without a mark were called inactive. Calls follow the shape of the dose curve; as a rule, active = well fitted inhibition curve with a large enough effect; inconclusive = small, poorly fitted or top-dose-only effect, or another doubt; inactive = no such curve, though single readings can be large or run the other way.

Assay: qHTS of GLP-1 Receptor Inverse Agonists: Cytotox Screen;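 also: loss of luciferase light is scored as toxicity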
Details: HEK293 cAMP-luciferase reporter cells, luminescence, 24 h; series mostly up to 38.3 µM; activity change, negative = inhibition: at the top concentration
Source text: The overall goal of this project was to develop a novel assay for discovering small molecule ligands for class B1 G protein-coupled receptors (GPCRs). Very few agonists (or inverse agonists) with generally weak activity for this entire group of physiologically important receptors are known to date. To establish proof-of-principle that this critical bottleneck can be overcome with a suitable screening approach, our studies focused on the class B1 receptor for glucagon-like peptide-1 (GLP-1R), a potential therapeutic target for diabetes and neurodegenerative disease.
The assay was developed using a cell-based functional readout. Toward this goal, stably transfected HEK293 cell clones were established that co-express (i) a cAMP-responsive luciferase reporter gene, and (ii) constitutively active GLP-1R that upon ligand interaction inhibit (inverse agonists) the luciferase activity. In addition, two control cell lines were developed: (i) one that express only the cAMP-responsive reporter gene to enable initial exclusion of GLP-1R independent effects of candidate probes; and (ii) one with the reported gene cloned with another constitutively active orphan receptor GPR119 to enable exclusion of GLP-1R independent inhibitor effects of candidate inverse agonists.
To that end, this assay was optimized for 1536-well format and screened against the MLSMR. Then the same collection was run in this cytotoxicity assay where inhibition was the undesired outcome.
NIH Molecular Libraries Probe Production Network [MLPCN]
NIH Chemical Genomics Center [NCGC]
PI Name: Martin Beinborn, Tufts Medical Center
Six ul of cell suspension (200 cells/uL in DMEM + 10% Nu serum + 1% pen-strep) is dispensed in a white solid 1536-well plate. The plates are incubated for 12 hours at 37 deg C at 5% CO2 followed by addition of 23 nL compounds. After 24 hr incubation at 37 deg C and 5% CO2, 3 uL of luciferase assay detection reagent is added. A luminescence read is obtained on the PerkinElmer Viewlux after 12 min incubation at room temperature.
% is scaled to controls: 0 for no effect and ±100 for the full control effect; potency is read from the fitted curve at half-maximal effect.

Row | SMILES | activity change, negative = inhibition [%] | Potency
1 | CCCNC(=O)c1ccc(Cn2c(SCC(N)=O)nc3ccccc3c2=O)cc1 | -2.77 | 
2 | Cc1ccc2nc(COc3cccc(NC(=O)c4ccccc4Cl)c3)cc(=O)n2c1 | -3.99 | 
3 | COc1ccc(CC(=O)N2N=C(C)CC2(O)C(F)(F)F)cc1 (stereo not drawn) |  | 6.31 µM (active)
4 | COc1ccc(CCNC(=O)CCCCn2c(=O)c3ccccc3n(Cc3ccccc3)c2=O)cc1OC | 5.81 | 
5 | O=c1c2ccccc2n(Cc2cccc(Cl)c2)c(=O)n1Cc1ccccc1 | 0 | 
6 | CCn1cc(C(=O)NCc2ccc(C)cc2)c(=O)c2cc(S(=O)(=O)N3CCc4ccccc4C3)ccc21 | -11.4 | 
7 | Cc1cccc(CSc2nc3ccncc3n2CC(=O)N(C)C2CCCCC2)c1 | 0.871 | 
8 | O=C(Cn1ncc2c3ccccc3n(Cc3ccccc3)c2c1=O)NC1CCCCCC1 | 1.54 | 
9 | CCCCN(CC(=O)Nc1cccc(S(=O)(=O)N2CCCC2)c1)Cc1nc2ccccc2c(=O)[nH]1 | 8.32 | 
10 | O=C(NCC12CC3CC(CC(C3)C1)C2)c1cc2nc(-c3ccccc3)cc(C(F)(F)F)n2n1 | -16.7 | 
11 | Cn1c(C(=O)Nc2cccc(C(F)(F)F)c2)cc2c(=O)n3ccccc3nc21 | 86.5 | 
12 | CCOc1ccc(NC(=O)C2CCN(S(=O)(=O)c3cc(-c4noc(C)n4)ccc3C)CC2)cc1 | -6.45 | 
13 | CC/C(=N\NC(=S)NC(C)C)c1ccc(OC(F)F)cc1 |  | 4.47 µM (active)
14 | CCCCCn1c(=O)[nH]c2cc(C(=O)Nc3cc(C)cc(C)c3)ccc2c1=O | -1.84 | 
15 | COc1ccc(-c2nn3c(-c4ccc(OC)cc4)nnc3c3ccccc23)cc1 | -20.7 | 
16 | Cc1ccc(C)c(N2CCN(C(=O)Cc3c(C(=O)O)c(C)cn3C)CC2)c1 | -8.4 | 
17 | COc1ccc(C(=O)COC(=O)CCCC(=O)Nc2cc(C(F)(F)F)ccc2Cl)cc1 | 4.62 | 
18 | Cc1ccc(-n2ncc(C(=O)N(C)Cc3ccccc3)c2-n2cccc2)cc1 | 6.28 | 
19 | Clc1cccc(-n2ncc3c(NCCc4ccccc4)ncnc32)c1 | -12.3 | 
20 | CSc1ccccc1-c1nnc(NC(=O)c2ccc3c(c2)OCCO3)o1 | 2.88 | 
21 | CCOC(=O)c1c(NC(=O)/C=C/c2ccc(OC)cc2)sc2c1CCC(C)C2 (stereo not drawn) | 1.21 | 
22 | O=C(Nc1cc(C(F)(F)F)ccc1Cl)c1nc2ccccc2nc1N1CCCCC1 | -4.7 | 
23 | Cc1ccc(CNC(=O)CCc2c(C)nc3c(c(C)nn3-c3ccccc3)c2C)cc1 | 12.6 | 
24 | O=C(c1ccc2c(c1)N(Cc1ccccc1)C(=O)c1ccccc1S2(=O)=O)N1CCCC1 | -15.1 | 

Row | SMILES | activity change, negative = inhibition [%] | Potency
25 | CCOc1ccc(N2CC(c3nc4ccccc4n3CCOc3ccc(OC)cc3)CC2=O)cc1 (stereo not drawn) | -12 | 
26 | O=C(/C(=C/c1cccc(Cl)c1)c1nc2ccccc2[nH]1)c1ccccc1 |  | 10 µM (active)
27 | CCCCC(CC)CNC(=O)C1CCN(S(=O)(=O)c2cccc3nsnc23)CC1 (stereo not drawn) | 3.7 | 
28 | CCOc1ccc(C(=O)Nc2ccc3nc4c(c(Nc5ccccc5OC)c3c2)CCCC4)cc1 | -22.1 | 
29 | CCc1ccc(NC(=O)CSc2nc3c([nH]c4ccccc43)c(=O)n2-c2cccc(OC)c2)cc1 | -2.28 | 
30 | COc1cc(/C=C2/SC(=S)N(Cc3ccccc3)C2=O)cc(OC)c1O |  | 10 µM (active)
31 | CCOc1ccc(NC(=O)CCc2c(C)nn(-c3ccc(N4CCCC4)nn3)c2C)cc1 | 2.64 | 
32 | Cc1cc(-c2ccc(C)c(S(=O)(=O)N3c4ccccc4CC3C)c2)on1 (stereo not drawn) | -4.7 | 
33 | Cc1cccc(NC(=O)C2CCN(S(=O)(=O)c3c(C)noc3/C=C/c3ccco3)CC2)c1 | 14 | 
34 | COc1ccc(NC(=O)N2CCCn3nc(C)cc32)cc1OC | 1.04 | 
35 | CCOc1ccccc1NC(=O)C1CCCN(S(=O)(=O)c2cn(C)cn2)C1 (stereo not drawn) | -5.32 | 
36 | COc1cc(C(=O)N2CCN(C(=O)COc3cccc(C)c3)CC2)cc(OC)c1OC | -5.09 | 
37 | Cc1cc(NC(=O)CC(C)C)cc(-c2nc3ncccc3o2)c1O | -2.54 | 
38 | O=C1/C(=C\c2ccc([N+](=O)[O-])cc2)CS(=O)(=O)C/C1=C/c1ccc([N+](=O)[O-])cc1 |  | 3.16 µM (active)
39 | O=C(NCC(c1ccc2c(c1)OCO2)N1CCN(c2ccccc2)CC1)C(=O)Nc1ccccc1F (stereo not drawn) | 15.1 | 
40 | COc1ccc(NC(=O)CN2CCCN(Cc3ccccc3)S2(=O)=O)cc1 | 17.2 | 
41 | Cc1oc(C)c2c(=O)cc(-c3ccc4c(c3)OCO4)cc(OC(=O)c3ccc(Cl)cc3)c12 | -2.3 | 
42 | Cc1ccc2c(c1)-c1c(cnn1CC(=O)Nc1ccccc1C#N)CO2 | -10.5 | 
43 | N#C/C(=C\c1ccccc1F)c1nc2ccccc2c(=O)[nH]1 | 3.51 | 
44 | CN(Cc1ccccc1)C(=O)c1cn(C)c2ccc(S(=O)(=O)N3CCCCC3)cc2c1=O | 0 | 
45 | CCOc1ccc(-c2nonc2NC(=O)c2oc3ccc(CC)cc3c2C)cc1 | -6.03 | 
46 | CN(CC(=O)NCCN1CCOCC1)S(=O)(=O)c1ccc(F)cc1 | -3.23 | 
47 | Cc1cccc(NC(=O)c2ccc(F)c(S(=O)(=O)N(C)C3CCCCC3)c2)c1 | -8.84 | 
48 | COc1ccc(C2NC(=O)N(C)C3=C2C(=O)N(c2ccc(C(=O)O)cc2)C3)cc1 (stereo not drawn) | 5.54 | 
